# Laboratory results published in PubChem BioAssay AID841 (Emory University Molecular Libraries Screening Center, 2007).
# Screen size: about 140,000 compounds; about 2,100 (1.5%) were called active. The sample as a whole holds a higher share of actives than the screen did. A number with no mark means an inactive call. Rule as the data show it: active = protection mostly above about 24% (no sharp cut-off); inactive = mostly below about 26%.
# Assay: blockers of measles virus-induced cell death – single point, MLSMR library, absorbance, measles RdRp inhibitor project, primary screen (AID 841)
# Details: Measles virus-infected cells, CPE protection, at 4 µM, active compounds read high
row,SMILES,protection (pct of control)
1,CNC(=S)N/N=C/c1ccc(OCc2ccccc2)c(Br)c1,4.55%
2,CN(C(=O)c1c(Cl)cnn1C)C12CC3CC(CC(C3)C1)C2,6.9%
3,O=C(COc1ccc([N+](=O)[O-])cc1)Nc1ccc(N2CCCC2)cc1,18.8%
4,Cc1nn(C)cc1CNC(=O)Nc1ccc(Cl)cc1,8.21%
5,COc1ccc([N+](=O)[O-])cc1NC(=O)CCc1ccccc1,101% (active)
6,Cc1ccc(S(=O)(=O)NCC(=O)N(CC(=O)NC2CCCCC2)Cc2ccco2)cc1,39.7%
7,CN1CCN(S(=O)(=O)c2ccc(NC(=S)NC(=O)C3CC3)cc2)CC1,7.47%
8,C=CCNC(=O)CSc1nc2sc(C)c(C)c2c(=O)[nH]1,1.51%
9,CCc1c(C)sc(NC(=O)/C=C/c2ccc3c(c2)OCO3)c1C(=O)OC,3.56%
10,Cc1ccc(N2C(=O)C(NC(=O)c3c(F)cccc3F)(C(F)(F)F)C3=C2CC(C)(C)CC3=O)cc1 (stereo unspecified),5.53%
11,COc1ccc(C)cc1NC(=O)CSc1ccc(Cl)cc1,9.52%
12,O=C(CSc1nnc(-c2ccncc2)o1)NCc1ccc(Cl)cc1,5.59%
13,CC(C)NC(=S)N1CCN(S(C)(=O)=O)CC1,39.7%
14,C=CCn1c(=N)n(CC(O)COc2ccc(OC)cc2)c2ccccc21 (stereo unspecified),19.9%
15,CCOCCCNC(=O)C(NC(=O)c1ccc(=O)[nH]c1)c1ccc(Cl)cc1 (stereo unspecified),30.2% (active)
16,Cc1nnc(SCC(=O)N/N=C/c2cn(-c3ccccc3)nc2-c2ccc(F)cc2)n1-c1ccccc1,50.4% (active)
17,Cc1cc(C)c(S(=O)(=O)N2C=CC(C(F)(F)F)=NCC2)c(C)c1,30.8% (active)
18,O=C(CN1CCOCC1)N1CCCc2c1c(=O)oc1ccc(OCc3ccccc3)cc21,20.5% (active)
19,CC(C)CNC(=O)COC(=O)/C=C/c1ccco1,16.1%
20,CCCOC(=O)c1ccc(N2C(=O)c3ccccc3C2=O)cc1,1.17%
21,O=C(Nc1ccccc1)N1CCN(Cc2ccccc2)CC1,65.6% (active)

row,SMILES,protection (pct of control)
1,C=C(C)c1cccc(C(C)(C)NC(=O)NC2CCCC2)c1,2.05%
2,CCOC(=O)C1=C(N)N(c2ccc(C)cc2)C2=C(C(=O)CCC2)C1c1cccs1 (stereo unspecified),20.1%
3,Cc1nc2cc(NC(=O)CSc3nc4c(C)cccc4cc3C#N)ccc2s1,7.78%
4,Oc1ccccc1/C=N/n1c(-c2cccs2)n[nH]c1=S,36.6% (active)
5,Cc1cc([N+](=O)[O-])nn1CC(=O)Nc1ccc(Cc2ccncc2)cc1,3.88%
6,COc1ccc(-n2c(C)cc(C(=O)COC(=O)c3cc(OC)c(OC)cc3NC(=O)c3cccs3)c2C)cc1,5.86%
7,COc1cc(/C=C(/NC(=O)c2ccc(Cl)cc2Cl)C(=O)O)cc(OC)c1OC,8.92%
8,CC(=O)Cc1nsc(NC(=O)c2csc3c2CCCC3)n1,2.51%
9,COC(=O)c1sc(N)c(C(=O)OC)c1COC(=O)CNS(=O)(=O)c1ccc(C)cc1,12.3%
10,Cc1ccc(NC(=O)CSCC(=O)NC2CCCCC2)cc1,36.4%
11,Cc1cc(OC(=O)c2c(Cl)cccc2Cl)nc(C)n1,8.28%
12,COC(=O)c1sccc1NC(=O)c1csc2c1CCCC2,9.63%
13,COc1ccccc1Nc1ncnc2c1oc1ccccc12,44.3% (active)
14,Cc1ccc(C)c(NC(=O)CSc2nnc(Cc3cccn3C)n2-c2ccc(F)cc2)c1,21.3%
15,Cc1ccc(N(C(=O)C(F)(F)F)C(C(=O)NC2CCCCC2)c2ccncc2)cc1C (stereo unspecified),29.7%
16,Cc1ccc(SCC(=O)Nc2ccc3c(c2)OCCO3)cc1,26.6% (active)
17,COc1ccc(/C=C/C(=O)Nc2ccc3c(c2)OCCO3)cc1OC,18.3%
18,Cc1ccccc1C1=NC(C(F)(F)F)(C(F)(F)F)c2c(n(-c3ccc(F)cc3)c(=O)[nH]c2=O)N1,14.5%
19,Cc1ccc(S(=O)(=O)NCC(=O)N(CC(=O)NC(C)(C)C)Cc2cccs2)cc1,32.1% (active)
20,O=C(NNc1ccccn1)c1ccc(Cl)nc1,3.74%
21,COC(=O)c1c(NC(=O)CN2CCN(S(=O)(=O)c3ccccc3[N+](=O)[O-])CC2)sc2c1CCC(C)C2 (stereo unspecified),1.76%

row,SMILES,protection (pct of control)
1,Fc1ccc(CNCc2ccc(Br)cc2)cc1,8.72%
2,COc1cc(/C=C/C(=O)N2c3ccccc3Sc3ccc(C(F)(F)F)cc32)cc(OC)c1OC,2.04%
3,Cc1ccc(-c2cc(C(=O)N/N=C/C=C/c3ccccc3)n[nH]2)o1,25.7%
4,Cn1nccc1CNC(=O)c1ccnn1C,24.5%
5,COc1ccc(Br)cc1CN(C)CC(=O)Nc1cc([N+](=O)[O-])ccc1OC,4.74%
6,O=C(NNC1CC(=O)N(c2cccc(Cl)c2)C1=O)c1cccnc1 (stereo unspecified),8.5%
7,CCOc1cc(C2C(C(=O)OC)=CN(C3CCCC3)C=C2C(=O)OC)cc(Br)c1O,8.51%
8,CC(=O)Nc1ccc(C(=O)CSc2nnc(Cc3ccccc3)o2)cc1,5.61%
9,CN(CC(=O)Nc1ccc(N2CCOCC2)cc1)CC(=O)Nc1ccccc1[N+](=O)[O-],21%
10,O=C1CCCC(O)=C1N=Nc1ccc2ncsc2c1,4.07%
11,Cc1nnc(NC(=O)/C=C/c2ccco2)s1,22.5%
12,O=C(COC(=O)/C=C/c1nc2ccccc2s1)Nc1ccccc1Oc1ccccc1,1.41%
13,Cc1nc(Cl)c2oc3ccccc3c2n1,18.2%
14,COc1cc2c(cc1OC)C(=O)NCC(C)(C)O2,6.34%
15,Cc1ccc(C)c(OCC(=O)N2CCN(C(=O)c3ccco3)CC2)c1,10.9%
16,CCCc1ccc(-c2csc(NC(=O)Cc3cccs3)n2)cc1,25%
17,O=C(CS(=O)(=O)Cc1ccccc1)Nc1cccnc1,20.4%
18,Cc1c(NC(=S)NCc2ccc(F)cc2)cccc1[N+](=O)[O-],18%
19,Cc1[nH]c2ccccc2c1C(=O)COC(=O)c1c(-c2ccccc2)noc1C,3.64%
